A short description of assay [1]: small molecules captured by biotinylated probe aFSTL3 – biochemical, small-molecule microarray, fluorescence 635/667, stem cell growth factor project, primary screen (AID 1064).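 Further: measures binding of the biotinylated anti-FSTL3 antibody to printed compounds.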 To be noted: higher = more signal.
Assay [2] in a line: binders from COS7 lysate, DM2A8 probe, primary screen, torsin A project, cell lysate, small-molecule microarray, fluorescence 635/667 (AID 1065). Particulars: higher = more signal, COS7 lysate expressing mutant human TOR1A.
Assay [3] is described as follows: small molecules captured by biotinylated probe aFGF2 – biochemical, small-molecule microarray, fluorescence 635/667, stem cell growth factor project, primary screen (AID 1067).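 Further: measures binding of biotinylated aFGF2 protein to printed compounds on slides; z-score merges feature fluorescence and signal-to-noise across triplicate slides.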 To be noted: higher = more signal.
Assay [4] is described as follows: small molecules captured by biotinylated probe aFGF10 – biochemical, small-molecule microarray, fluorescence 635/667, stem cell growth factor project, primary screen (AID 1071).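 Further: score merges 667 nm spot intensity and signal to noise from triplicate slides.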 To be noted: higher = more signal.
Assay [5] deals with Neurogenic locus notch homolog protein 2 (Homo sapiens) (UniProt Q04721). Nature of the assay: small molecules binding Notch2 protein – biochemical, small-molecule microarray, 635 nm fluorescence, stem cell growth factors, primary screen (AID 1073). Particulars: higher = more signal.
Assay [6] has as its target Pro-neuregulin-1, membrane-bound isoform (Homo sapiens) (UniProt Q02297). Nature of the assay: small molecules binding neuregulin-1 protein – biochemical, small-molecule microarray, fluorescence 635/667, psychiatric disease protein project, primary screen (AID 1075).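 Further: score combines 667 nm spot fluorescence with signal to noise.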 Particulars: NRG1 binding, 635 nm fluorescence, higher = more signal.
The subject of assay [7] is Neuregulin-1 EGF-like domain. The assay is described as follows: small molecules binding NRG1 EGF domain – biochemical, small-molecule microarray, 635 nm fluorescence, primary screen (AID 1081).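 Further: binding of the protein to compounds printed on small-molecule microarray slides.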 Particulars: higher = more signal.
Assay [8] is described as follows: FRG1 expression reporter modulators in myotubes – cell-based, C2C12 myotubes, firefly/Renilla luciferase, luminescence, FRG1 inhibition for FSHD, primary screen (AID 1084). To be noted: FRG1 promoter luciferase, higher = more signal, called active from +8 up or from −8 down.
Assay [9] can be described thus: small molecules captured by biotinylated probe aFST – biochemical, small-molecule microarray, fluorescence 635/667, stem cell growth factor project, primary screen (AID 1086).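 Further: score merges 667 nm fluorescence with signal-to-noise of each printed compound spot.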 To be noted: higher = more signal.
A short description of assay [10]: binders of probe aHhip on microarray, primary screen, stem cell growth factor project, biochemical, small-molecule microarray, fluorescence 635/667 (AID 1087).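 Further: score merges spot fluorescence at 667nm with spot signal to noise ratio.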 To be noted: higher = more signal.
The test system of assay [11] is PRMT1 (protein arginine N-methyltransferase 1). The assay is described as follows: small molecules binding arginine methyltransferase PRMT1 – biochemical, small-molecule microarray, 635 nm fluorescence, primary screen (AID 1088).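 Further: binding of Prmt1 protein to compounds spotted on small-molecule microarray slides.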 Particulars: higher = more signal.
Assay [12] in a line: growth effects on S. cerevisiae YJM789 – YJM789 clinical isolate, OD600, 24 h, basal, primary screen (AID 1089).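 Further: growth of clinical yeast isolate S. cerevisiae YJM 789 seeded 1000 cells per well; test concentration not given here.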 Particulars: higher = more signal, called active from +8 up or from −8 down.
Assay [13] can be described thus: S. pombe growth modifiers, basal conditions – strain 972, OD600, 24 h, no modulator, primary screen (AID 1090).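 Further: basal condition with compound alone and no growth modifier present; test concentration not given here.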 Particulars: S. pombe 972 growth, higher = more signal, called active from +8 up or from −8 down.
Assay [14] can be described thus: budding yeast growth modifiers under rapamycin – strain BY4716, OD600, 96 h, primary screen (AID 1091). Further: test concentration not given here. To be noted: S. cerevisiae BY4716 + rapamycin, higher = more signal, called active from +8 up or from −8 down.
The target of assay [15] is Torsin-1A-interacting protein 2 (Homo sapiens) (UniProt Q8NFQ8). Nature of the assay: small molecules binding lysate-expressed LULL1 – cell lysate, human LULL1 lysate, 635/667 nm fluorescence, primary screen (AID 1092).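 Further: probe is lysate of COS7 cells overexpressing human LULL1; score merges per-feature 667 nm fluorescence with signal-to-noise.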 Particulars: small-molecule microarray, hLULL1 lysate binding, 635 nm fluorescence; higher = more signal.
Chain of Torsin-1A-interacting protein 2 (Homo sapiens) (Q8NFQ8 whole entry, looked up): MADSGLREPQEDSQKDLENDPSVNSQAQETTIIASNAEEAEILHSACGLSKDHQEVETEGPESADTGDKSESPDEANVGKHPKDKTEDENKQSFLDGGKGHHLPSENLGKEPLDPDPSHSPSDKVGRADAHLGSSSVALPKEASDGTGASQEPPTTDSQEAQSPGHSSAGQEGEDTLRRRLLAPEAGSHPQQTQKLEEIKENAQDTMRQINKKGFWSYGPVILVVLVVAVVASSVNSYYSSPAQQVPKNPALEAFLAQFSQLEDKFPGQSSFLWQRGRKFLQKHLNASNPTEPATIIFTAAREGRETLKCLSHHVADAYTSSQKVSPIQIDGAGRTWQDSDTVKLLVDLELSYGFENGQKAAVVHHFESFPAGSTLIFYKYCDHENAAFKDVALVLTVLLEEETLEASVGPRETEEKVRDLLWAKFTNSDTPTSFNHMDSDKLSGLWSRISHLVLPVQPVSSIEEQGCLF
A short description of assay [16]: optical density change of DRC41 E. coli – strain DRC41, OD650, 24 h, E. coli filamentation project, primary screen (AID 1093).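 Further: MC1000 strain lacking acrAB efflux and sulA so SOS filamentation is blocked; test concentration not given here.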 To be noted: E. coli DRC41 growth, higher = more signal, called active from +8 up or from −8 down.
A short description of assay [17]: probe aLefty2 binding to arrayed compounds – biochemical, biotinylated probe, 635/667 nm fluorescence, primary screen (AID 1094).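 Further: score merges spot fluorescence near 667 nm with spot signal-to-noise ratio.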 To be noted: small-molecule microarray, higher = more signal.
The test system of assay [18] is Noggin (protein binding on small-molecule microarray). The assay is described as follows: small molecules binding Noggin protein – biochemical, 635/667 nm fluorescence, primary screen (AID 1095).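 Further: score merges 667 nm feature fluorescence with signal to noise over triplicate slides.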 Particulars: 635 nm fluorescence, higher = more signal.
In assay [19] the target is Neurogenic locus notch homolog protein 3 (Homo sapiens) (UniProt Q9UM47). Nature of the assay: small molecules binding NOTCH3 protein – biochemical, 635/667 nm fluorescence, primary screen (AID 1096). To be noted: small-molecule microarray, 635 nm fluorescence, higher = more signal.
Chain of Neurogenic locus notch homolog protein 3 (Homo sapiens) (Q9UM47 whole entry, looked up): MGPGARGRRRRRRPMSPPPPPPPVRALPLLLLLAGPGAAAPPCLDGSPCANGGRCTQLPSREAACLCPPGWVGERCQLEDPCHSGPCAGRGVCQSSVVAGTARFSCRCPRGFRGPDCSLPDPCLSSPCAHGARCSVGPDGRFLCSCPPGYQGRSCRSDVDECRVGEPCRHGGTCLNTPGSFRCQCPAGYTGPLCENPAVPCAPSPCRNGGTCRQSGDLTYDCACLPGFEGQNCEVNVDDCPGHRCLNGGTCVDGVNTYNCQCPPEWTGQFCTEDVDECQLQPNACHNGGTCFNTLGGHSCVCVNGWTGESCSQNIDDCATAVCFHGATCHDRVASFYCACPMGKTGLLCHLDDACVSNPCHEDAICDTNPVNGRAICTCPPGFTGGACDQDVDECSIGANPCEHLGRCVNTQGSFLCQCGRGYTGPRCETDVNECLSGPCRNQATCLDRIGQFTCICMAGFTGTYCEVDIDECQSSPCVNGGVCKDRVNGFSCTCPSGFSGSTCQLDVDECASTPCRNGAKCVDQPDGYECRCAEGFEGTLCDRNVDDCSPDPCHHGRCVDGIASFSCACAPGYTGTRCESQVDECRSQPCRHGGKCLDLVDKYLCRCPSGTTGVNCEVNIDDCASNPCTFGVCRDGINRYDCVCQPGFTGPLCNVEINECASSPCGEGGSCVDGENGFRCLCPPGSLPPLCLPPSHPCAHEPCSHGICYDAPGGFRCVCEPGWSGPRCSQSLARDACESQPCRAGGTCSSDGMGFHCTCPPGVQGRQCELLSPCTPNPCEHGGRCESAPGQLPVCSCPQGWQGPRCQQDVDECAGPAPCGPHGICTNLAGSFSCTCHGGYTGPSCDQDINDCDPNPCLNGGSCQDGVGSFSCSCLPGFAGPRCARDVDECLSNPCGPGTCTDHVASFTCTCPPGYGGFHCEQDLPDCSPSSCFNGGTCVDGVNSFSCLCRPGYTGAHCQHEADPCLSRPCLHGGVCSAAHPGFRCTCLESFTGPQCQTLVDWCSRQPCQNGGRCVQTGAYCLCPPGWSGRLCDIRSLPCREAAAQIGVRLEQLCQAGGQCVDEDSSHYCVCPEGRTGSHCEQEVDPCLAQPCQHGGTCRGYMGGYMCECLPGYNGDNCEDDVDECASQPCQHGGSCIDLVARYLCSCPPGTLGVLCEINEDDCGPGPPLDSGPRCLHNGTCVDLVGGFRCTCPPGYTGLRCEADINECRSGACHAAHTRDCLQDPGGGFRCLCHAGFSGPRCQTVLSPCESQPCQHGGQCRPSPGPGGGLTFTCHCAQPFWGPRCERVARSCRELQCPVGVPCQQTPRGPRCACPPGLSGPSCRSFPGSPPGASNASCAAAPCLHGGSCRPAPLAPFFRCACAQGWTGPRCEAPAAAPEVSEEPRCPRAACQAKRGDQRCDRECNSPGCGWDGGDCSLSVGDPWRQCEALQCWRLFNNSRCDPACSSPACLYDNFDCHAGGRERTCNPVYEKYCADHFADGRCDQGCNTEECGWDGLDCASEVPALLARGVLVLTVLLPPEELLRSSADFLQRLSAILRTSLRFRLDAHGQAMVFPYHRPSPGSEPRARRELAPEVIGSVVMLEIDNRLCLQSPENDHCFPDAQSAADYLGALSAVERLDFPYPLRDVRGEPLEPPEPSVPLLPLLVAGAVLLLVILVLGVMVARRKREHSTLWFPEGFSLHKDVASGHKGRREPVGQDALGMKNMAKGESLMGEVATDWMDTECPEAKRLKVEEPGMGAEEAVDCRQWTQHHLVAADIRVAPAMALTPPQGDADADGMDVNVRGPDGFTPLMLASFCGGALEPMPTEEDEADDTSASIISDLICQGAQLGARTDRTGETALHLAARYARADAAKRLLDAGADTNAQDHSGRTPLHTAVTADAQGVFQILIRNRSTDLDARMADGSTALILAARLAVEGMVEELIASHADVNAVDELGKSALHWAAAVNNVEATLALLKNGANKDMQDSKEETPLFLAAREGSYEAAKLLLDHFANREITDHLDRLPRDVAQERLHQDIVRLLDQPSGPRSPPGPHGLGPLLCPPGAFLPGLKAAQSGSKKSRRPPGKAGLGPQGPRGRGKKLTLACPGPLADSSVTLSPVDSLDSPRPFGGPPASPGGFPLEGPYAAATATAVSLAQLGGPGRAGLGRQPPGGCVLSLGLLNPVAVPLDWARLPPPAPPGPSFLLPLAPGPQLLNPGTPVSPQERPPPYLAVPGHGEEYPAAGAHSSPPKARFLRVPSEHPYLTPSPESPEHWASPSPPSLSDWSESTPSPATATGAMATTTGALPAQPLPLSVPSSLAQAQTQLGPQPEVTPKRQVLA
Assay [20] is described as follows: probe aEGFR binding to arrayed compounds – biochemical, biotinylated probe, 635/667 nm fluorescence, primary screen (AID 1097).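 Further: probe is a biotinylated anti-EGFR antibody binding compounds printed on slides; score combines fluorescence near 667 nm and signal to noise of each spot.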 To be noted: small-molecule microarray, higher = more signal.

The source made the active and inactive calls.

Chain of Pro-neuregulin-1, membrane-bound isoform (Homo sapiens) (Q02297 whole entry, looked up, the tested form may be a part, canonical isoform): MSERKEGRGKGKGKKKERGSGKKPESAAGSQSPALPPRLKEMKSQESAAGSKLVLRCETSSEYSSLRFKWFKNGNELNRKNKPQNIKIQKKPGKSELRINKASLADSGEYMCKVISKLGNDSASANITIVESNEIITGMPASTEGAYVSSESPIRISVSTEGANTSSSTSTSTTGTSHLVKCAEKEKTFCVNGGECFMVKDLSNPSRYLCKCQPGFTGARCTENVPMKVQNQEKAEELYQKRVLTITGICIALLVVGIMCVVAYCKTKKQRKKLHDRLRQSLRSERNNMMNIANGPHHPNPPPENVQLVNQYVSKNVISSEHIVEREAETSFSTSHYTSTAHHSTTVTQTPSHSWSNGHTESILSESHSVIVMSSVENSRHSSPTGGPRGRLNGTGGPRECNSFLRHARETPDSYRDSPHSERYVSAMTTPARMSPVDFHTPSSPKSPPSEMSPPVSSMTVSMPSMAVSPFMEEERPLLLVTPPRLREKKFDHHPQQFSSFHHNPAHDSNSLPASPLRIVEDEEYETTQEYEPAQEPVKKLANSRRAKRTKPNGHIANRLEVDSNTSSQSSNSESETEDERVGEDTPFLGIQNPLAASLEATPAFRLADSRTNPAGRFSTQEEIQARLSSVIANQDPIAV

As for `COc1ccc(NC(=O)O[C@H]2[C@H](OC(=O)Nc3ccc4c(c3)OCO4)[C@H](OC(=O)Nc3ccc4c(c3)OCO4)[C@@H](OC)O[C@@H]2CO)cc1`, the composite z-score was 0.198 in assay [1]; 0.347 in [2]; 0.0519 in assay [3]; 0.739 in assay [4]; 0.302 in assay [5]; 0.978 in [6]. For the same molecule, the composite z-score in [7] is 0.905; in assay [9] it was 0.327; in [10], 0.142; in assay [11], 1.54; in assay [15] it was 2.96; in [17], -0.121. Also, the composite z-score was -0.0137 in assay [18], 0.569 in assay [19] and -0.0922 in assay [20]. Besides, the z-score in [8] was 3.53 (inactive); in assay [12], 1.87 (inactive); in assay [13], 1.41 (inactive); in [14], 4.72 (inactive); in [16], 0.212 (inactive).

`Cc1ccc(F)cc1S(=O)(=O)N[C@@H]1CCN(Cc2ccc3c(c2)OCO3)C1`: the composite z-score in assay [1] was -0.125; in assay [2], 0.267; in [3], -0.135; in assay [4] it was -0.0066; in assay [5] it was -0.898; in [6] it was -0.474. The composite z-score in assay [7] is -0.276; in assay [9] it was -0.264; in assay [10], -0.0994; in assay [11] it was -0.5; in assay [15] it was -0.539; in [17], -0.148. In addition, the composite z-score was 0.171 in assay [18], -0.307 in assay [19] and -0.226 in assay [20]. The z-score in assay [8] is -4.06 (inactive); in assay [12], 0.158 (inactive); in assay [13], -2.41 (inactive); in [14] it was 1.23 (inactive); in [16], -1.4 (inactive).

Turning to `C[C@H]1C2[C@H](Cc3ccccc3)NC(=O)[C@]23C(=O)NCC(=O)N2CCC[C@H]2C(=O)NC/C=C\C/C=C/C3[C@@H]2O[C@]12C` (stereo not given in full), the composite z-score was -0.376 in assay [1]; 0.171 in [2]; -0.087 in assay [3]; 0.557 in [4]; 0.726 in assay [5]; -0.139 in [6]. For the same molecule, the composite z-score in assay [7] was -0.0828; in [9] it was -0.274; in assay [10] it was 0.123; in [11], -0.115; in [15] it was -0.691; in [17], -0.161. Besides, the composite z-score was -0.102 in assay [18], 0.105 in assay [19] and -0.0531 in assay [20]. For the same molecule, the z-score in assay [8] was 0.276 (inactive); in [12] it was -0.479 (inactive); in [13], -0.186 (inactive); in [14], -0.406 (inactive); in [16] it was 0.924 (inactive).

Take `CC(C)[Si](C#CCCCC#N)(O[C@H](c1ccccc1)c1cn([C@H](C)c2ccccc2)nn1)C(C)C`: the composite z-score in [1] was -0.207; in assay [2], 0.268; in [3], -0.0538; in [4], 0.505; in [5], 0.792; in [6] it was 0.816. The composite z-score in assay [7] was 0.726; in assay [9] it was 0.612; in [10] it was -0.214; in assay [11], 1.48; in [15], 0.76; in assay [17], 0.064. Further, the composite z-score in assay [18] is 1.08; in [19], 1.1; in assay [20], -0.152. The z-score in assay [8] was -2.24 (inactive); in [12], -0.766 (inactive); in assay [13] it was -0.415 (inactive); in [14], -3.12 (inactive); in assay [16], 0.674 (inactive).

Turning to `CN(C)CCCCNC(=O)[C@H]1C[C@H]2C(=O)N[C@@H](Cc3ccccc3)C(=O)N2[C@H]1c1cccc(OCCO)c1`, the composite z-score was 0.863 in assay [1]; 0.46 in assay [2]; -0.158 in [3]; -0.436 in assay [4]; -0.252 in assay [5]; 0.136 in assay [6]. The composite z-score was 0.606 in [7]; -0.549 in assay [9]; 0.0092 in [10]; 0.193 in assay [11]; 0.33 in assay [15]; -0.0924 in assay [17]. In addition, the composite z-score in assay [18] is 0.622; in assay [19], 0.307; in [20] it was -0.0512. Besides, the z-score was 3.32 (inactive) in [8]; -1.11 (inactive) in [12]; 0.0737 (inactive) in assay [13]; -0.247 (inactive) in assay [14]; 1.13 (inactive) in [16].

Consider `CC1CC/C=C\[C@H]2OC34C=CCN(c5ccc(Cl)cc5)C(=O)[C@H]3N(CCCO)C(=O)[C@]4(C)C2C(=O)O1` (stereo not given in full), for which the composite z-score in [1] was 0.316; in assay [2] it was -1.4; in assay [3], -0.162; in assay [4], -1.11; in [5], -0.932; in [6], 1.38. In addition, the composite z-score in assay [7] was 1.64; in assay [9], -0.558; in assay [10], -0.296; in assay [11], -1.33; in assay [15], -0.265; in assay [17], -0.154. For the same molecule, the composite z-score is -0.774 in assay [18], -0.105 in assay [19] and -0.151 in [20]. Further, the z-score in assay [8] is -0.0856 (inactive); in assay [12], 0.0887 (inactive); in [13], -0.117 (inactive); in assay [14], 1.13 (inactive); in assay [16] it was -0.643 (inactive).

Turning to `COC(=O)[C@@]1(Cc2ccccc2)[C@H]2c3cc(C(=O)N4CCCC4)n(Cc4ccc(C(F)(F)F)nc4)c3C[C@H]2CN1C(=O)c1ccccc1`, the composite z-score in assay [1] was determined as 0.356; in assay [2] it was 1.74; in assay [3] it was 0.237; in assay [4], 0.747; in assay [5], 1.54; in assay [6] it was 1.98. Further, the composite z-score was found to be 1.37 in assay [7]; 2.11 in [9]; 0.0858 in [10]; 1.19 in assay [11]; 3.64 in assay [15]; 0.226 in assay [17]. Besides, the composite z-score in assay [18] turned out to be 0.073; in [19], 1.03; in assay [20], 0.265. In addition, the z-score was 0.419 (inactive) in assay [8]; -0.461 (inactive) in assay [12]; 0.449 (inactive) in [13]; 1.98 (inactive) in assay [14]; -0.35 (inactive) in [16].

With `O=C1c2ccccc2[C@@]2(Cc3ccccc3N(Cc3ccccc3)C2=O)[C@H](c2ccc(CO)cc2)N1Cc1ccccc1`, the composite z-score is 0.55 in assay [1]; -0.0642 in [2]; -0.078 in assay [3]; -0.221 in assay [4]; -0.476 in assay [5]; -0.605 in assay [6]. Further, the composite z-score was -0.564 in [7]; -0.351 in assay [9]; -0.0645 in assay [10]; 0.131 in [11]; 0.118 in assay [15]; -0.0321 in assay [17]. Further, the composite z-score is -0.945 in assay [18], -1.15 in assay [19] and -0.218 in [20]. The z-score in assay [8] is 0.161 (inactive); in [12], -0.82 (inactive); in [13] it was -0.678 (inactive); in assay [14], 15.9 (active); in [16], -0.737 (inactive).

Regarding `COc1ccc([Si](C)(C)[C@H]2[C@H](CCn3cc([C@H](O)c4ccccc4)nn3)O[C@@]3(C(=O)N(C)c4c(Br)cc(C)cc43)[C@@H]2C)cc1`, the composite z-score in [1] was -0.0258; in assay [2], 0.48; in [3], -0.113; in assay [4], -0.327; in assay [5] it was -0.442; in assay [6], 0.218. Moreover, the composite z-score is 0.881 in assay [7]; -0.438 in assay [9]; -0.0994 in assay [10]; 0.661 in assay [11]; -0.168 in assay [15]; -0.138 in assay [17]. The composite z-score in assay [18] was 1.96; in assay [19], -0.615; in [20], -0.179. The z-score in assay [8] was -0.905 (inactive); in assay [12] it was 0.31 (inactive); in [13], 0.467 (inactive); in assay [14] it was 1.34 (inactive); in [16], 0.832 (inactive).

The values above are taken from PubChem BioAssay.
